Results filed as inconclusive are left out. Where a call stands in place of a potency, no number is given. Active and inactive are the calls of the source. Calls come from the whole dose curve; as a rule, active = well fitted activation curve with a large enough effect in the signal ratio in the repeat runs (not every such curve was filed as active); inconclusive = weak or mixed curves, or effect the other way; inactive = no such curve, though single readings can be large or run the other way; the % refers to the signal ratio.

This is an account of results in PubChem BioAssay (Tox21).
Potency is the fitted concentration of half-maximal effect.

The experiment is described as follows: qHTS assay for small molecule agonists of the antioxidant response element (ARE) signaling pathway (AID 743202). The note with it: HepG2 ARE-bla reporter, beta-lactamase FRET, 16 h; series mostly up to 73.3 µM. From the text:
U.S. Tox21 Program National Center for Advancing Translational Sciences [NCATS] NIH Chemical Genomics Center [NCGC] U.S. Environmental Protection Agency [EPA] National Institutes of Environmental Health Sciences [NIEHS] National Toxicology Program [NTP] U.S. Food and Drug Administration [FDA] Tox21 Assay Overview: Oxidative stress has been implicated in the pathogenesis of a variety of diseases ranging from cancer to neurodegeneration. The antioxidant response element (ARE) signaling pathway plays an important role in the amelioration of oxidative stress. The CellSensor ARE-bla HepG2 cell line (Invitrogen) can be used for analyzing the Nrf2/antioxidant response signaling pathway. Nrf2 (NF-E2-related factor 2) and Nrf1 are transcription factors that bind to AREs and activate these genes. The CellSensor ARE-bla Hep G2 cell line contains a beta-lactamase reporter gene under control of the Antioxidant Response Element (ARE) stably integrated into HepG2 cells. The activation of the report gene under culture conditions can be detected by fluorescence intensity. This cell line has been used to screen the Tox21 10K compound library to identify agonists that induce oxidative stress.
Tox21 Assay Protocol Summary: The ARE-bla cells were dispensed at 2,000 cells/5 ul/well in 1536-well black wall/clear bottom plates using a Multidrop dispenser. After the assay plates were incubated at a 37 C/5% CO2 incubator for 5 hours, 23 nL of compounds dissolved in DMSO, positive controls or DMSO only was transferred to the assay plate by a pin tool. The plates were incubated at 37 C for 16 hours. After 1 uL of LiveBLAzer B/G FRET substrate was added using a Flying Reagent Dispenser, the plates were incubated at room temperature for 2 hours, and fluorescence intensity was measured by an Envision plate reader.
In general terms: Quantitative high-throughput screening tests each substance at several concentrations.
Turning to `CC(=O)c1ccc(Cl)c(Cl)c1Cl`, the Potency entry is “inactive”.

With `CC1(C)C(=O)NC(=O)N1CO`, the Potency entry is “inactive”.

For `CC(C)CCCCCCCOC(=O)c1ccc(C(=O)OCCCCCCCC(C)C)c(C(=O)OCCCCCCCC(C)C)c1`, the Potency result is “inactive”.

Take `CC(=O)OCC(=O)[C@@]1(O)CC[C@H]2[C@@H]3CCC4=CC(=O)C=C[C@]4(C)[C@@]3(F)[C@@H](O)C[C@@]21C`: the Potency entry is “inactive”.

With `COc1ccc(/C(C)=C/C(=O)O)c(OC)c1`, the Potency result is “inactive”.

Take `O=C(O)c1ccc2cc(O)ccc2c1`: the Potency result is “inactive”.

As for `O=C(O)c1ccncc1`, the Potency entry was “inactive”.

Regarding `O=[N+]([O-])c1cccc(I)c1`, the Potency result was “inactive”.

As for `CC(C)=CCC/C(C)=C/C=N/O`, the Potency result was “inactive”.

In the case of `Clc1nc2ccccc2nc1Cl`, the Potency result is “inactive”.

Turning to `CC/C=C\CCO`, the Potency entry was “inactive”.

`CO[C@@H]1[C@@H](O[C@@H]2O[C@H](C)[C@@H](O[C@H]3C[C@@](C)(O)[C@@H](O)[C@H](C)O3)[C@H](N(C)C)[C@H]2O)[C@@H](CC=O)C[C@@H](C)[C@@H](O[C@@H]2CC[C@H](N(C)C)[C@@H](C)O2)/C=C/C=C/C[C@@H](C)OC(=O)C[C@H]1OC(C)=O`: the Potency result is “inactive”.

In the case of `O=C(O)COCC(=O)O`, the Potency entry was “inactive”.

Regarding `CNc1ccccc1`, the Potency entry was “inactive”.

As for `CC(CC(C#N)(c1ccccc1)C(C)C)N(C)C` (stereo not given), the Potency entry was “inactive”.

With `O=C(O)c1cc(C(=O)O)cc([N+](=O)[O-])c1`, the Potency entry is “inactive”.

Consider `O=C1OC(=O)C2CC=CCC12` (stereo not given), for which the Potency result was “inactive”.

Turning to `N#C[C@@H]1CC(F)(F)CN1C(=O)CNC1CC2CCC(C1)N2c1ncccn1` (stereo not given in full), the Potency entry is “inactive”.

In the case of `CCOCCn1c(N2CCCN(C)CC2)nc2ccccc21`, the Potency result was “inactive”.

In the case of `CC1(C)CC(O)CC(C)(C)N1[O]`, the Potency result was “inactive”.

In the case of `O=C(O)CCc1nc2ccccc2[nH]1`, the Potency entry is “inactive”.

Turning to `CC(C)(C)c1ccc(CCC=O)cc1`, the Potency result was “inactive”.

Regarding `CC(=O)Oc1cccc2c1C(=O)c1c(OC(C)=O)cc(C(=O)O)cc1C2=O`, the Potency is 15 µM (active).

For `CCOc1ccc(NC(C)=O)cc1N`, the Potency entry was “inactive”.

For the compound `O=C(OC1C[C@H]2CC[C@@H](C1)[N+]21CCCC1)C(O)(c1ccccc1)c1ccccc1` (stereo not given in full), the Potency result is “inactive”.

Turning to `O=c1[nH][nH]c2ccccc12`, the Potency entry is “inactive”.

For the compound `CCC[Si](OC)(OC)OC`, the Potency entry is “inactive”.

On to `CC(C)(O)C(=O)O`, for which the Potency result was “inactive”.

Regarding `C1=COCCC1`, the Potency result was “inactive”.

Consider `Clc1ccccc1-c1nc(-c2ccncc2)no1`, for which the Potency was 1.68 µM (active).

With `CC(C)(C)NCC(O)COc1ccc(NC(=O)NC2CCCCC2)cc1` (stereo not given), the Potency result is “inactive”.

Turning to `Cc1c(Cl)cccc1Nc1ccccc1C(=O)O`, the Potency is 26.6 µM (active).

`Cc1ccc(S(=O)(=O)NC(=O)NC2CCCC2)cc1`: the Potency result was “inactive”.

As for `Cc1cc(N)n(-c2ccccc2)n1`, the Potency entry is “inactive”.

As to `CC(C(=O)O)c1ccc(/C=C2\CCCCC2=O)cc1` (stereo not given), the Potency is 29.8 µM (active).

As to `CCCCCCCCC(=O)OCC(C)OC(=O)CCCCCCCC` (stereo not given), the Potency entry is “inactive”.

For the compound `C/C(=C(\CCO)SS/C(CCO)=C(\C)N(C=O)Cc1cnc(C)nc1N)N(C=O)Cc1cnc(C)nc1N`, the Potency result was “inactive”.

As for `CC(C)NC(=O)c1ccccc1N`, the Potency entry was “inactive”.

For the compound `NC(=O)c1ccccc1`, the Potency result was “inactive”.

Take `NC(=O)c1ccccc1C(N)=O`: the Potency was 24.4 µM (active).
